Reference: PubChem BioAssay (NCI)
Compounds without any hit were thinned out: in the full panel of roughly 83,000, 20% have a hit.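 Method: cells in 96-well plates; compound added at one concentration; 48 h incubation; percent growth measured; values under 10 scored active.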 Active and inactive are the calls of the source.

How the values were obtained:
Test in all cases: NCI-60 one-dose screen, 48 h (100 = growth as untreated, 0 = no growth, -100 = all killed)
NCI-H23 lung = settings: 10 µM unless noted
NCI-H226 lung = settings: 10 µM unless noted
NCI-H322M lung = settings: 10 µM unless noted
HOP-62 NSCLC = settings: 10 µM unless noted
NCI-H460 lung = settings: 10 µM unless noted
HOP-92 NSCLC = settings: 10 µM unless noted
NCI-H522 lung = settings: 10 µM unless noted
A549/ATCC NSCLC = settings: 10 µM unless noted
786-0 renal = settings: 10 µM unless noted
COLO 205 colon = settings: 10 µM unless noted
DU-145 prostate = settings: 10 µM unless noted
K-562 leukemia = settings: 10 µM unless noted
MALME-3M melanoma = settings: 10 µM unless noted
MDA-MB-231 breast = settings: 10 µM unless noted
SF-268 CNS = settings: 10 µM unless noted
SF-295 CNS = settings: 10 µM unless noted
SF-539 CNS = settings: 10 µM unless noted
UACC-257 melanoma = settings: 10 µM
M14 melanoma = settings: 10 µM unless noted
RXF 393 renal = settings: 10 µM unless noted

Measured: growth

CC(=O)Nc1nc(C(=O)N2N=C(C)/C(=C/c3cccs3)C2=O)cs1
inactive: NCI-H23 lung 107% | NCI-H226 lung 101% | NCI-H322M lung 95.4% | HOP-62 NSCLC 99.1% | NCI-H460 lung 107% | HOP-92 NSCLC 99.1% | NCI-H522 lung 86.6% | A549/ATCC NSCLC 101% | 786-0 renal 102% | COLO 205 colon 104% | DU-145 prostate 99.4% | K-562 leukemia 102% | MALME-3M melanoma 86% | MDA-MB-231 breast 111% | SF-268 CNS 107% | SF-295 CNS 106% | SF-539 CNS 103% | UACC-257 melanoma 91.7% | M14 melanoma 101%

C=CCOc1ccc(/C(O)=C2\C(=O)C(=O)N(c3nccs3)C2c2ccccc2F)cc1 (configuration not stated)
inactive: NCI-H23 lung 119% | NCI-H226 lung 102% | NCI-H322M lung 80% | HOP-62 NSCLC 92.3% | NCI-H460 lung 94.4% | HOP-92 NSCLC 106% | NCI-H522 lung 100% | A549/ATCC NSCLC 95.4% | 786-0 renal 95.5% | COLO 205 colon 104% | DU-145 prostate 114% | K-562 leukemia 109% | MALME-3M melanoma 92.1% | MDA-MB-231 breast 112% | SF-268 CNS 116% | SF-295 CNS 85.1% | SF-539 CNS 125% | M14 melanoma 82.7%
active: RXF 393 renal -20.5%

O=C1OC(c2ccccc2)=N/C1=C\c1ccc([N+](=O)[O-])cc1
inactive: NCI-H23 lung 100% | NCI-H226 lung 93.6% | NCI-H322M lung 96.2% | HOP-62 NSCLC 90.1% | NCI-H460 lung 94.6% | HOP-92 NSCLC 87.1% | NCI-H522 lung 94.9% | A549/ATCC NSCLC 120% | 786-0 renal 98.6% | COLO 205 colon 109% | DU-145 prostate 109% | K-562 leukemia 112% | MALME-3M melanoma 89% | MDA-MB-231 breast 94.1% | RXF 393 renal 101% | SF-268 CNS 101% | SF-295 CNS 103% | SF-539 CNS 99.2% | M14 melanoma 95.4%

CCOC(=O)c1cc(/C(=N\O)c2cc(OC)c(OC)c(OC)c2)n2c(C)cccc12
inactive: NCI-H23 lung 59.3% | NCI-H226 lung 78.8% | NCI-H322M lung 59.2% | HOP-62 NSCLC 36.2% | NCI-H460 lung 15.3% | HOP-92 NSCLC 54.6% | A549/ATCC NSCLC 48% | 786-0 renal 26.3% | COLO 205 colon 21.2% | DU-145 prostate 50.1% | K-562 leukemia 16.8% | MALME-3M melanoma 44.8% | MDA-MB-231 breast 48.7% | RXF 393 renal 34.5% | SF-268 CNS 43% | SF-295 CNS 11.3% | SF-539 CNS 15.2% | M14 melanoma 20.8%
active: NCI-H522 lung -3.5%

CC/C=C\C/C=C\C[C@H](O)C/C=C1/C(=O)C=C[C@H]1C/C=C\CCC(=O)OC
inactive: NCI-H23 lung 54.3% [8.25 µM] | NCI-H226 lung 69.9% [8.25 µM] | NCI-H322M lung 90.2% [8.25 µM] | HOP-62 NSCLC 37.6% [8.25 µM] | NCI-H460 lung 90.2% [8.25 µM] | HOP-92 NSCLC 58.6% [8.25 µM] | A549/ATCC NSCLC 53.4% [8.25 µM] | 786-0 renal 44.7% [8.25 µM] | DU-145 prostate 46% [8.25 µM] | MALME-3M melanoma 41.6% [8.25 µM] | MDA-MB-231 breast 21% [8.25 µM] | RXF 393 renal 21.3% [8.25 µM] | SF-268 CNS 20.6% [8.25 µM] | SF-295 CNS 82.4% [8.25 µM] | SF-539 CNS 17% [8.25 µM] | M14 melanoma 12.7% [8.25 µM]
active: NCI-H522 lung -30.8% [8.25 µM] | COLO 205 colon 0.861% [8.25 µM] | K-562 leukemia 5.45% [8.25 µM]

CC(=O)Oc1cccc(OC(C)=O)c1OC(C)=O
inactive: NCI-H23 lung 111% | NCI-H226 lung 97.8% | NCI-H322M lung 99.7% | HOP-62 NSCLC 92.1% | NCI-H460 lung 110% | HOP-92 NSCLC 106% | NCI-H522 lung 75.2% | A549/ATCC NSCLC 72.6% | 786-0 renal 97.7% | COLO 205 colon 107% | DU-145 prostate 108% | K-562 leukemia 100% | MALME-3M melanoma 97.6% | MDA-MB-231 breast 98.9% | RXF 393 renal 99.5% | SF-268 CNS 105% | SF-295 CNS 99.2% | SF-539 CNS 99.5% | M14 melanoma 95.3%

CCN(CC)CCC(=O)c1cccc2ccccc12
active: NCI-H522 lung 9.95%
inactive: NCI-H23 lung 95.3% | NCI-H226 lung 104% | NCI-H322M lung 103% | HOP-62 NSCLC 112% | NCI-H460 lung 110% | HOP-92 NSCLC 99.4% | A549/ATCC NSCLC 98.6% | 786-0 renal 102% | COLO 205 colon 124% | DU-145 prostate 108% | K-562 leukemia 89.6% | MALME-3M melanoma 98.6% | MDA-MB-231 breast 94.8% | RXF 393 renal 102% | SF-268 CNS 109% | SF-295 CNS 101% | SF-539 CNS 92.4% | M14 melanoma 111%

C=CCc1cc(Cl)cc2c(OC(C)=O)c(C(C)=O)c(-c3ccccc3)nc12
inactive: NCI-H23 lung 91.8% | NCI-H226 lung 103% | NCI-H322M lung 106% | HOP-62 NSCLC 89.2% | NCI-H460 lung 106% | HOP-92 NSCLC 105% | NCI-H522 lung 96.4% | A549/ATCC NSCLC 102% | 786-0 renal 107% | COLO 205 colon 108% | DU-145 prostate 112% | K-562 leukemia 109% | MALME-3M melanoma 104% | MDA-MB-231 breast 90.7% | RXF 393 renal 130% | SF-268 CNS 109% | SF-295 CNS 114% | SF-539 CNS 110% | M14 melanoma 104%
